This note sets out measurements from PubChem BioAssay (EPA / NIEHS).

Read-out in assay [1]: Cyclin Dependent Kinase Inhibitor 1A (CDKN1A), CDKN1A (gene 1026)
Description: LTEA_HepaRG_CDKN1A: Life Technologies and Expression Analysis (LTEA) Assay for Cyclin Dependent Kinase Inhibitor 1A (CDKN1A) using HepaRG (AID 2283450). Particulars: mRNA level, 48 h; actives raise or lower the signal. The gist of the method:
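Read-out is CDKN1A mRNA by TaqMan qRT-PCR, normalized to three housekeeping genes and fitted in both directions against the DMSO baseline. Human HepaRG cells were treated 48 h with test chemicals up to 100 uM in half-log steps, 0.5% DMSO.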

Read-out in assay [2]: Cyclin D1 (CCND1), CCND1 (gene 595)
In words: LTEA_HepaRG_CCND1: Life Technologies and Expression Analysis (LTEA) Assay for Cyclin D1 (CCND1) using HepaRG (AID 2283451). The settings on record: mRNA level, 48 h; actives raise or lower the signal. The gist of the method:
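HepaRG plated 48 h, medium switched to serum-free induction medium, chemicals added in duplicate (top 100 uM, half-log steps, 0.5% DMSO) for 48 h, cells lysed, RNA measured by TaqMan qRT-PCR.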

Read-out in assay [3]: flavin-containing dimethylaniline monooxygenases 3 (FMO3), FMO3 (gene 2328)
In words: LTEA_HepaRG_FMO3: Life Technologies and Expression Analysis (LTEA) Assay for flavin-containing dimethylaniline monooxygenases 3 (FMO3) using HepaRG (AID 2283453).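 For AC50: differentiated human HepaRG liver cells in serum-free induction medium.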 Particulars: mRNA level, 48 h; actives raise or lower the signal. The gist of the method:
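FMO3 transcript quantified by TaqMan qRT-PCR against three housekeeping genes after 48 h chemical exposure of HepaRG cells. Eight-point half-log series, top 100 uM, 0.5% DMSO vehicle; phenobarbital 1mM induction control; up- or down-regulation fitted.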

Read-out in assay [4]: Cytochrome P450 (CYP1A1), CYP1A1 (gene 1543)
Description: LTEA_HepaRG_CYP1A1: Life Technologies and Expression Analysis (LTEA) Assay for Cytochrome P450 (CYP1A1) using HepaRG (AID 2283454). The settings on record: mRNA level, 48 h; actives raise or lower the signal. The gist of the method:
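HepaRG, 48 h post-plating switched to serum-free induction medium; 8-pt conc-response (top 100 uM, half-log, 0.5% DMSO), duplicates, 48 h. Lysis in RLT, TaqMan qRT-PCR for CYP1A1; gain or loss vs DMSO.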

Read-out in assay [5]: CFLAR gene, CFLAR (gene 8837)
In words: LTEA_HepaRG_CFLAR: Life Technologies and Expression Analysis (LTEA) Assay for CFLAR gene using HepaRG (AID 2283455). The settings on record: mRNA level, 48 h; actives raise or lower the signal. The gist of the method: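 Transcript level by qRT-PCR (normalized to ACTB, GAPDH and POLR2A) after 48 h chemical exposure of HepaRG cells, top concentration 100 uM with half-log steps, 0.5% DMSO vehicle, duplicates; fitted bidirectionally against DMSO baseline.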

A short description of assay [6]: CEETOX_H295R_TESTO: CeeTox H295R High-throughput Steroidogenesis Assay for Testosterone (TESTO) (AID 2283457). The settings on record: actives raise or lower the signal. Put shortly: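 H295R, passage ≤10, 48 h dosing; media extracted with MTBE → HPLC-MS/MS for testosterone; 7-pt standard curve sets LLOQ/ULOQ; bidirectional fit vs DMSO; MTT viability same wells.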

Read-out in assay [7]: growth arrest and DNA damage 45 (GADD45A), GADD45A (gene 1647)
In words: LTEA_HepaRG_GADD45A: Life Technologies and Expression Analysis (LTEA) Assay for growth arrest and DNA damage 45 (GADD45A) using HepaRG (AID 2283458). Particulars: mRNA level, 48 h; actives raise or lower the signal. Put shortly:
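Transcript induction or loss, quantified by TaqMan qRT-PCR against three housekeeping genes, is the read-out. HepaRG cells received chemicals for 48 h across eight half-log concentrations from 100 uM in 0.5% DMSO; gain and loss fitted relative to DMSO.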

Read-out in assay [8]: Forkhead box O3 (FOXO3), FOXO3 (gene 2309)
In words: LTEA_HepaRG_FOXO3: Life Technologies and Expression Analysis (LTEA) Assay for Forkhead box O3 (FOXO3) using HepaRG (AID 2283459). The settings on record: mRNA level, 48 h; actives raise or lower the signal. The gist of the method: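 FOXO3 transcript measured by qRT-PCR (normalized to ACTB, GAPDH, POLR2A) after 48 h exposure of HepaRG cells in serum-free induction medium. Duplicates, eight half-log concentrations up to 100 uM, 0.5% DMSO; gain or loss fitted against DMSO.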

Read-out in assay [9]: ABC Transporter (ABCB1), ABCB1 (gene 5243)
In words: LTEA_HepaRG_ABCB1: Life Technologies and Expression Analysis (LTEA) Assay for ABC Transporter (ABCB1) using HepaRG (AID 2283460). The settings on record: mRNA level, 48 h; actives raise or lower the signal. The gist of the method:
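ABCB1 transcript level measured by TaqMan qRT-PCR against three housekeeping genes after 48 h chemical exposure of differentiated HepaRG cells. Top concentration 100 uM, half-log steps, eight points, 0.5% DMSO vehicle; bidirectional fit relative to DMSO.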

Read-out in assay [10]: ABC Transporter (ABCC3), ABCC3 (gene 8714)
Description: LTEA_HepaRG_ABCC3: Life Technologies and Expression Analysis (LTEA) Assay for ABC Transporter (ABCC3) using HepaRG (AID 2283462). The settings on record: mRNA level, 48 h; actives raise or lower the signal. The gist of the method: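 Human HepaRG, 48 h dosing, 8-pt half-log series from 100 uM, 0.5% DMSO vehicle, duplicates. ABCC3 mRNA by TaqMan qRT-PCR, housekeeping-normalized; bidirectional curve fit vs DMSO.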

Read-out in assay [11]: ABC Transporter (ABCB11), ABCB11 (gene 8647)
In words: LTEA_HepaRG_ABCB11: Life Technologies and Expression Analysis (LTEA) Assay for ABC Transporter (ABCB11) using HepaRG (AID 2283463). Particulars: mRNA level, 48 h; actives raise or lower the signal. Put shortly: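 ABCB11 transcript levels quantified by TaqMan qRT-PCR against three housekeeping genes after 48 h chemical exposure of HepaRG cultures. Concentrations up to 100 uM in half-log steps, 0.5% DMSO vehicle; both induction and suppression scored.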

Read-out in assay [12]: ABC Transporter (ABCC2), ABCC2 (gene 1244)
Description: LTEA_HepaRG_ABCC2: Life Technologies and Expression Analysis (LTEA) Assay for ABC Transporter (ABCC2) using HepaRG (AID 2283464). Particulars: mRNA level, 48 h; actives raise or lower the signal. Put shortly: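 HepaRG, 48 h post-plating; serum-free induction medium; cpd 8-pt, 100 uM top, half-log, 0.5% DMSO, duplicate, 48 h. Readout: ABCC2 mRNA by qRT-PCR, norm. ACTB/GAPDH/POLR2A. Bidirectional fit vs DMSO baseline.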

Read-out in assay [13]: Broad substrate specificity ATP-binding cassette transporter ABCG2 (Homo sapiens) (UniProt Q9UNQ0)
In words: LTEA_HepaRG_ABCG2: Life Technologies and Expression Analysis (LTEA) Assay for ABC Transporter (ABCG2) using HepaRG (AID 2283465). The settings on record: mRNA level, 48 h; actives raise or lower the signal. Put shortly:
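ABCG2 transcript was quantified by TaqMan qRT-PCR against three housekeeping genes in HepaRG cells. Cells were treated in duplicate for 48 h across an 8-point half-log series up to 100 uM, with 0.5% DMSO vehicle. Gain or loss versus DMSO was fit.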

Read-out in assay [14]: ATP-citrate lyase (ACLY), ACLY (gene 47)
Description: LTEA_HepaRG_ACLY: Life Technologies and Expression Analysis (LTEA) Assay for ATP-citrate lyase (ACLY) using HepaRG (AID 2283466). Particulars: mRNA level, 48 h; actives raise or lower the signal. The gist of the method: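 ACLY mRNA quantified by qRT-PCR on Fluidigm arrays against three housekeeping genes, after 48 h chemical treatment of HepaRG cells (top concentration 100 uM, half-log steps, 0.5% DMSO vehicle). Up- or down-regulation fitted relative to DMSO.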

Read-out in assay [15]: Peroxisomal acyl-coenzyme A oxidase 1 (ACOX1) gene, ACOX1 (gene 51)
Description: LTEA_HepaRG_ACOX1: Life Technologies and Expression Analysis (LTEA) Assay for Peroxisomal acyl-coenzyme A oxidase 1 (ACOX1) gene using HepaRG (AID 2283467). Particulars: mRNA level, 48 h; actives raise or lower the signal. Put shortly:
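ACOX1 transcript levels were quantified by TaqMan qRT-PCR against three housekeeping genes after 48 h chemical exposure of differentiated human HepaRG cells. Exposure used eight half-log steps topping at 100 uM, 0.5% DMSO vehicle, in duplicate. Bidirectional curve fits were made relative to DMSO.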

Read-out in assay [16]: Alkaline Phosphatase, Placental (ALPP) gene, ALPP (gene 250)
Description: LTEA_HepaRG_ALPP: Life Technologies and Expression Analysis (LTEA) Assay for Alkaline Phosphatase, Placental (ALPP) gene using HepaRG (AID 2283468).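 For AC50: differentiated human HepaRG liver cells in serum-free induction medium.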 Particulars: mRNA level, 48 h; actives raise or lower the signal. Put shortly: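 HepaRG, 48 h plating then 48 h dosing, serum-free induction medium, 0.5% DMSO. 8 conc, half-log, max 100 uM, duplicates. Endpoint: ALPP transcript by qRT-PCR, housekeeping-normalized; gain or loss fitted vs DMSO.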

Read-out in assay [17]: Bcl-2 (BAD) gene, BAD (gene 572)
In words: LTEA_HepaRG_BAD: Life Technologies and Expression Analysis (LTEA) Assay for Bcl-2 (BAD) gene using HepaRG (AID 2283469). Particulars: mRNA level, 48 h; actives raise or lower the signal. Put shortly:
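Read-out: qRT-PCR of BAD mRNA, normalized to three housekeeping genes. Human HepaRG cultures got 48 h chemical exposure in 0.5% DMSO, duplicate eight-point half-log series topping at 100 uM. Gain or loss of signal fitted versus DMSO vehicle.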

Read-out in assay [18]: catalase (CAT), CAT (gene 847)
Description: LTEA_HepaRG_CAT: Life Technologies and Expression Analysis (LTEA) Assay for catalase (CAT) using HepaRG (AID 2283452). Particulars: mRNA level, 48 h; actives raise or lower the signal. Put shortly:
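Expression of CAT was quantified by TaqMan qRT-PCR with ACTB/GAPDH/POLR2A normalization after 48 h chemical exposure of HepaRG. Eight-point half-log series, top 100 uM, in 0.5% DMSO; gain or loss fitted against vehicle.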

Read-out in assay [19]: Forkhead box O1 (FOXO1), FOXO1 (gene 2308)
Description: LTEA_HepaRG_FOXO1: Life Technologies and Expression Analysis (LTEA) Assay for Forkhead box O1 (FOXO1) using HepaRG (AID 2283456). Particulars: mRNA level, 48 h; actives raise or lower the signal. Put shortly:
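FOXO1 transcript quantified by qRT-PCR after 48 h chemical exposure (top 100 uM, half-log steps, 0.5% DMSO) of HepaRG cells, housekeeping-normalized (ACTB/GAPDH/POLR2A). Changes fitted in both directions relative to vehicle.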

Read-out in assay [20]: growth arrest and DNA damage 45 (GADD45B), GADD45B (gene 4616)
Description: LTEA_HepaRG_GADD45B: Life Technologies and Expression Analysis (LTEA) Assay for growth arrest and DNA damage 45 (GADD45B) using HepaRG (AID 2283461). The settings on record: mRNA level, 48 h; actives raise or lower the signal. Put shortly: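 HepaRG, ~100,000 cells/well, 48 h plating; serum-free induction medium; cpd 100 uM top, half-log x8, 0.5% DMSO, duplicate, 48 h; lysis in RLT, RNA isolation, qRT-PCR; norm ACTB/GAPDH/POLR2A; bidirectional fit vs DMSO.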

Active and inactive are the calls of the source. Rule for the calls: active = hit-call score of the fitted dose curve at least 0.9, where 1 is the maximum; inactive = score below 0.9.

Sequence of Broad substrate specificity ATP-binding cassette transporter ABCG2 (Homo sapiens) (Q9UNQ0 whole entry, looked up): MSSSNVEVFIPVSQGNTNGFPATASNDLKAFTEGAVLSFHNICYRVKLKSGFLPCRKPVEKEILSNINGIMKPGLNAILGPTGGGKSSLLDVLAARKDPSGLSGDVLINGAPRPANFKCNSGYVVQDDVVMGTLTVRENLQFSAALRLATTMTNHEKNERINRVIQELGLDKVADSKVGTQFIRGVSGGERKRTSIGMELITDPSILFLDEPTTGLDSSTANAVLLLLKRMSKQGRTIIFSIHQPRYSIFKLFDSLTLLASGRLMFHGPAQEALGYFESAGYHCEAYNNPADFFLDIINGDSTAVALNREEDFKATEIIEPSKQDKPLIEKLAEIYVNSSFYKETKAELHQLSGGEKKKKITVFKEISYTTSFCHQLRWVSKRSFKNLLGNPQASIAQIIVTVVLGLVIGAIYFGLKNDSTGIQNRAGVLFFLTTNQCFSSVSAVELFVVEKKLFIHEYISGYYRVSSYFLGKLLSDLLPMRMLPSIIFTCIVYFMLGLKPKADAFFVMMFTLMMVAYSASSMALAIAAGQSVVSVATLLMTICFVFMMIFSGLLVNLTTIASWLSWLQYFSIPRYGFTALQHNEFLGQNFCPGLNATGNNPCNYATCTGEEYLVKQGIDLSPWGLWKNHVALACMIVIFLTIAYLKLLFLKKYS

On to `CC1(C)CCC(=Cc2ccc(Cl)cc2)C1(O)Cn1cncn1` (stereo unspecified), for which the outcome in assay [1], in assay [2], in assay [3], in assay [5], in assay [6] and in assay [7] was inactive. Further, the compound was classed as inactive in [8], in [10], in assay [11], in assay [12], in assay [13] and in [15]. Besides, the outcome in assay [16] and in [17] was inactive. The AC50 (in general, the concentration giving half of the maximal activity seen) in assay [4] is 11.2 µM (active); in assay [9], 4.18 µM (active); in [14], 34 µM (active).

Turning to `COC(=O)N(C(=O)N1CO[C@@]2(C(=O)OC)Cc3cc(Cl)ccc3C2=N1)c1ccc(OC(F)(F)F)cc1`, the outcome in [1], in [2], in [19], in assay [7], in assay [8] and in assay [9] was inactive. The compound was classed as inactive in assay [10], in assay [12], in assay [13], in assay [14], in assay [16] and in assay [17]. For the same compound, the AC50 is 40 µM (active) in [18]; 40 µM (active) in assay [3]; 5.08 µM (active) in assay [4]; 29.8 µM (active) in assay [5]; 8.78 µM (active) in [20]; 40 µM (active) in [11]. Moreover, the AC50 in assay [15] was 40 µM (active).

Regarding `CS(=O)(=O)c1cc(C(F)(F)F)ccc1C(=O)c1cnoc1C1CC1`, the compound was called inactive in assay [1], in [2], in assay [3], in assay [5], in assay [19] and in assay [7]. Further, the compound was called inactive in [8], in assay [10], in assay [11], in assay [12], in [13] and in [14]. Moreover, the call in [15], in assay [16] and in assay [17] was inactive. The AC50 in [4] was 78 µM (active).

In the case of `CC(C)N1C(=O)N(c2ccccc2)CSC1=NC(C)(C)C`, the outcome in assay [2], in [4], in assay [5], in [8], in assay [10] and in assay [12] was inactive. Further, the call in [15] and in [17] was inactive. The AC50 was 91.2 µM (active) in assay [3]; 81.2 µM (active) in assay [7]; 94.4 µM (active) in [11]; 50 µM (active) in assay [13]; 84.3 µM (active) in assay [14]; 78.3 µM (active) in assay [16].
